mHTT-CaM PPI inh: mHTT-calmodulin interaction abrogation | P42858 | AlphaScreen His-mHTT/GST-CaM binding, luminescence | inhibition, % at 15 µM | 190,000 compounds, 3.6% hits | AID 1671202;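 also: 0% = both proteins with DMSO and 100% = one protein alone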
Pf apPOL block: Pf-apPOL DNA polymerase inhibition; 210,000 compounds, 0.25% hits; inhibition, % at 10 µM; Recombinant Pf-apPOL, molecular beacon fluorescence, 1.5 h
An asterisk follows results filed as active; i = inactive; . = no result shown. Only some compounds are listed: those with a hit (about 3.5% of all), similar ones and a draw of the others. Rule as the data show it: active = inhibition above about 50%; inactive = the rest.

SMILES	mHTT-CaM PPI inh	Pf apPOL block
COc1cc(/C=C2\C(=O)ON=C2C)cc(Cl)c1OCc1ccc(C)cc1	95.0*	0.5
CCCC(=O)N(c1ccccc1)C1CC(C)Nc2ccccc21 (centres undefined)	54.2*	1.2
Cc1ccc(C)c(NC(=O)N2CC3CCCN3c3ccccc32)c1 (centres undefined)	47.2	-4.9
Cc1ccc(C(=O)NCC2(O)CCCC2)c(C)c1	-1.6	-5.7
Clc1cccc(Cl)c1CSc1nc2ccccc2o1	-124.5	.
O=[N+]([O-])c1cccc(/C(=N/O)N2CCOCC2)c1	i	-4.5
COc1ccc(C(=O)Nc2ccccc2C(N)=O)cc1	6.2	-1.9
COc1ccccc1COc1ccc(C(F)(F)F)cc1[N+](=O)[O-]	-20.0	-1.9
CCOC(=O)C(C#N)=CNc1ccc(Oc2cncc(Cl)c2)nc1	.	-9.6
O=[N+]([O-])c1cc2c(cc1C1N(Cc3ccccc3)CCN1Cc1ccccc1)OCO2	60.0*	3.1
Cc1noc(C)c1S(=O)(=O)N1CCC(n2c(-c3cccs3)nc3cccnc32)C1 (centres undefined)	-2.3	-4.2
CC(C)c1ccc(OCC(O)CN2CCN(c3ccc(F)cc3)CC2)cc1 (centres undefined)	38.8	-3.9
CC1(C)Nc2ccc(C(c3ccccc3)(c3ccccc3)c3ccccc3)cc2-c2c1ssc2=S	3.6	.
COc1ccc(NC(=O)C2CC(=O)N(C)C(=Nc3ccc(Cl)c(Cl)c3)S2)cc1 (centres undefined)	85.0*	1.1
COc1cccc(C2CC(c3ccc(Cl)cc3)=NC3(CCN(C(C)=O)CC3)N2)c1O (centres undefined)	58.4*	-1.9
CN1C(=O)Cc2ccccc2C1C(=O)NCc1cccc(Cl)c1 (centres undefined)	-2.3	-1.9
COc1cccc(C(=O)N=c2sc(C)cn2CC(=O)N2CCCC2)c1	0.6	86.6*
CCc1ccc2nc(C)cc(C(=O)N3CCSCC3)c2c1	0.9	-5.0
O=C(Cn1cnc2c(cnn2Cc2ccccc2F)c1=O)NCC1CCCO1 (centres undefined)	-5.4	-0.8
CCc1ccc(S(=O)(=O)N=C2C=C(Nc3ccc(O)cc3)C(=O)c3ccccc32)cc1	72.0*	-8.7
Nc1c(C(=O)Nc2ccc([N+](=O)[O-])cc2)oc2ccccc12	8.7	-3.9
CN(C)c1ccc(Nc2nc(-c3ccccn3)cs2)cc1	100.3*	-17.0
NC(=O)c1ccc(-c2ccc(N3C(c4ccsc4)=Cc4ccc(F)cc4C3CC(=O)c3ccco3)cc2)cc1 (centres undefined)	58.4*	-2.1
CC1=NN(c2ccccc2)C(=O)/C1=C/c1ccc(O)c(Br)c1	52.0*	6.3
COc1ccccc1N(C)CCNC(=O)c1sc2nc(C)n(C)c(=O)c2c1C	4.0	-9.4
SMILES	mHTT-CaM PPI inh	Pf apPOL block
CCCC1C(C#N)=C(N)SC(N)=C1C#N	3.8	-5.8
COc1ccccc1NC(=O)c1cc2c(n1C)CCN(Cc1ccc(C)cc1)C2	24.9	-3.9
Cc1cc(-c2nnc(NC(=O)c3ccc4c(c3)OCCO4)o2)c(C)o1	1.9	-6.3
O=C(NC1CC2CC1CN2C(=O)NCCc1ccccc1)c1cccs1 (centres undefined)	-3.9	-1.5
CC(=O)N1CCc2[nH]c3ccc(C(=O)N4CCCC4)cc3c2C1	61.3*	-0.5
Cc1ccc(C2C3=C(Nc4ncnn42)c2ccccc2OC3c2cccc([N+](=O)[O-])c2)cc1 (centres undefined)	50.0*	0.1
Cc1ccc2c(c1)NC(=O)C(C(=O)Nc1ccc(C)c(C)c1)O2 (centres undefined)	-4.3	-3.0
CCC(NS(=O)(=O)c1cc([N+](=O)[O-])ccc1Cl)C12CC3CC(CC(C3)C1)C2 (centres undefined)	46.0	-12.8
Cc1ccc(C(=O)N2CCC(CCNS(=O)(=O)c3c(C)cc(C)cc3C)CC2)cc1	44.8	2.2
Cc1ccc(NC(=O)/C(=C/c2ccc(N(C)C)cc2)NC(=O)c2ccccc2F)cc1F	7.0	1.0
COc1ccccc1NC(=O)CSc1nc(-c2ccccc2)cn1-c1ccccc1OC	34.0	0.7
Cc1ccc2nc(C(=O)NCCN3CCCCC3)cn2c1	-3.9	-2.5
CCOc1ccc(N2C(=O)Nc3ccc(Br)cc3C2(O)C(=O)NC(C)C)cc1 (centres undefined)	7.0	-7.4
O=c1[nH]c2ccc(Br)cc2c(-c2ccccc2)c1C1=NNC(c2ccco2)C1 (centres undefined)	100.0*	-2.2
Cc1ccc(NC(=O)C2CCCN(c3cnn(C)c(=O)c3)C2)cc1C (centres undefined)	0.9	-2.6
CCCn1cc2c3c(cccc31)CN(C(=O)c1ccccc1)CC2	70.1*	-2.6
CCOc1ccc(C2=NC3(CCN(C)CC3)NC(c3cc(Cl)ccc3O)C2)cc1 (centres undefined)	8.6	-0.3
O=C(c1c(F)cccc1F)N(CCc1ccccc1)Cc1ccccn1	-11.4	-12.5
Cc1ccc(NC(=O)CCN2CCN(C/C=C/c3ccccc3)CC2)cc1	42.3	-9.8
